Screening data: PubChem, The Scripps Research Institute Molecular Screening Center
This is a sample that favours compounds with a hit; in the whole collection about 2.3% have one here.
CHRM1 PAM – human CHRM1 positive allosteric modulation | P11229 | CHO-K1 hM1, Fluo-8 calcium fluorescence, ACh EC20; 0% = ACh EC20, 100% = maximal ACh | activation, % at 3 µM | hit rate 0.088% among 360,000 | AID 588819; in the data active = activation above about 19%, passing the limit was not always enough
Target sequence (P11229 whole entry, looked up): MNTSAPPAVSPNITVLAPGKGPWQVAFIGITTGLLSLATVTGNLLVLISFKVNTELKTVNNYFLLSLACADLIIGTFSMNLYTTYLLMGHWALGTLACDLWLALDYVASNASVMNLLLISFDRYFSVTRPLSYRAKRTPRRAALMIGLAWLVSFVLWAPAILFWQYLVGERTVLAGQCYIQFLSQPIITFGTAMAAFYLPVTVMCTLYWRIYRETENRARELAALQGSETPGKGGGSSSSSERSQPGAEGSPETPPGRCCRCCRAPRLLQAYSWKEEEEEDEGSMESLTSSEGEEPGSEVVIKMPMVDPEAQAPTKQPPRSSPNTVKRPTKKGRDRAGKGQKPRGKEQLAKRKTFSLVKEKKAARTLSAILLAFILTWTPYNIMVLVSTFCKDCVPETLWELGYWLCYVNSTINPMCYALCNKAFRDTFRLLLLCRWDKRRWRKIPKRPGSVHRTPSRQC
M1 ag parental – nonselective activator or artifact in parental CHO-K1 cells. Fluo-8 calcium fluorescence; scaled to maximal ATP response, vehicle zero. activation, % at 3 µM. hit rate 0.48% among 360,000. AID 602248; in the data active = activation above about 15%;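 also: untransfected CHO-K1 host cells lacking M1 receptor as counterscreen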
CHO-K1 Ca antag – nonselective inhibitor or artifact in parental CHO-K1 cells | ATP-induced calcium, Fluo-8 fluorescence | inhibition, % at 3 µM | hit rate 0.6% among 360,000 | AID 602250;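 active = inhibition above a per-plate cutoff, the plate's mean sample inhibition plus 3 SD, cut at about 24% in these data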;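 also: 0% = DMSO plus EC80 ATP and 100% = DMSO alone without ATP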
CHRM1 agonist – human M1 muscarinic receptor agonism; hit rate 0.33% among 360,000; P11229; activation, % at 3 µM; CHO-K1 hM1, Fluo-8 calcium fluorescence, agonist mode; 0% DMSO, 100% acetylcholine EC100; AID 588814;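 active = activation above the run's mean compound activation plus 3 SD, cut at about 16% in these data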;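 also: peak over basal fluorescence ratio within a 140 s kinetic read after compound addition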
CHRM1 antagonist – human CHRM1 antagonism. P11229. CHO-K1 hM1, Fluo-8 calcium fluorescence, ACh EC80 antagonist. inhibition, % at 3 µM. hit rate 1.3% among 360,000. AID 588852;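 active = percent inhibition above its own plate's cutoff, namely the mean of that plate's compound wells plus 3 SD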;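 also: peak over basal fluorescence ratio during 140 s after agonist addition; 0% = ACh EC80 plus DMSO and 100% = DMSO alone without agonist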
CHO-K1 Ca PAM – counter-screen for M1 PAMs: effect in parental CHO-K1 cells; hit rate 0.02% among 360,000; ATP EC20, Fluo-8 calcium fluorescence; 0% at ATP EC20, 100% at ATP max; activation, % at 3 µM;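 active = activation above the run cutoff, the mean activation of all test compounds plus 3 SD, cut at about 40% in these data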;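 also: peak over basal fluorescence ratio in a 140 s read after ATP addition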
Active calls of the source: *.

SMILES	CHRM1 PAM	M1 ag parental	CHO-K1 Ca antag	CHRM1 agonist	CHRM1 antagonist	CHO-K1 Ca PAM
CCCn1c(N)c(N(CCOC)C(=O)c2cc(C)cc(C)c2)c(=O)[nH]c1=O	2	0	-8	-1	0	0
CC1CCCCC12NC(=O)N(CC(=O)c1ccc3c(c1)OCO3)C2=O (stereo not given)	9	0	32*	3	-12	-20
COc1ccc(C(=O)N=C2SC3CS(=O)(=O)CC3N2c2ccc(C(C)=O)cc2)cc1 (stereo not given)	7	1	-11	-1	-9	-1
O=C(CCCN1CCC(C(=O)c2ccc(F)cc2)CC1)c1ccc(F)cc1	-28	4	-4	-9	89*	9
CCn1c(SCC(=O)c2ccccc2)nnc1-c1cccs1	3	0	26*	-4	-3	-9
COc1cc(C(=O)NNC(=S)NC(=O)c2ccc(Cl)cc2)cc(OC)c1OC	-14	10	-1	33*	0	-10
S=c1[nH]nc(CCc2ccccc2)n1Cc1ccccc1	-19	1	-7	-6	25	18
COc1ccc(OC)c(S(=O)(=O)n2nnc3ccccc32)c1	4	0	-3	-3	-5	10
COC1CCN(C(=O)c2ccc(OC3CCN(CCc4ccccc4)CC3)cc2)CC1	8	0	-4	-13	-6	10
COC(=O)c1cccnc1-n1c(=O)c2cccnc2n(Cc2ccc([N+](=O)[O-])cc2)c1=O	4	1	7	18*	-9	-18
CCCn1c(=O)[nH]c2ccccc21	5	1	5	1	-1	8
COc1ccccc1-n1c(SC(C)C(=O)NCC2CCCO2)nc2cc(Cl)ccc2c1=O (stereo not given)	6	4	2	-5	-8	22
N/C(Cc1ccccc1Sc1ccccc1)=N\O	-2	1	-3	-1	2	6
CC(=O)Nc1cccc(NC(=O)CSc2nnc3ccc(-c4cccnc4)nn23)c1	0	0	2	2	-6	-9
Nc1c(C(=O)NCc2ccc3c(c2)OCO3)nnn1Cc1ccc(Br)cc1	7	18*	-3	16*	0	19
COC(=O)c1cccc(C23CC4(C2)[C@H](CN(C)[C@@H]4c2ccccc2)C3c2ccc(C(F)(F)F)cc2)c1 (stereo not given in full)	-6	1	-13	-10	11	8
N#C/C(=N\Nc1ccccc1)C(N)=S	16	6	18	6	-12	3
CCc1c(C)sc(NC(=O)c2cc(-c3ccc(O)cc3)on2)c1C#N	0	0	33*	-2	-6	-11
COc1ccc(S(=O)(=O)N2CCCC2C(=O)n2nc(C)cc2C)cc1 (stereo not given)	-7	0	30*	-5	6	-15
CCOC(=O)Cn1c(=O)oc2cc(S(=O)(=O)NCCc3ccc(C)cc3)ccc21	3	4	-5	4	-10	11
CN(C)c1ccc(/C=N/NC(=O)C(=O)/C=C2\NC3(CCCC3)Cc3ccccc32)cc1	26*	0	7	11	-11	13
O=C(CN1C(=O)CSc2ccc(S(=O)(=O)N3CCOCC3)cc21)NCCCN1CCCCC1	-15	1	-14	-6	38*	13
CC(=O)Nc1ccc(S(=O)(=O)NCCC(=O)OCc2csc(CC(=O)Nc3ccccc3C)n2)cc1	4	0	-7	-1	4	21
CC(=O)Nc1ccc(N/C(N)=N/c2nc(C)cc(C)n2)cc1	2	0	13	-13	-3	-8
Clc1ccc(SCCOCCN2CCOCC2)cc1	-10	0	9	-8	23	-9
SMILES	CHRM1 PAM	M1 ag parental	CHO-K1 Ca antag	CHRM1 agonist	CHRM1 antagonist	CHO-K1 Ca PAM
CC1=CC(C)C2(COC(=O)Nc3ccccc3)COC(C)C1C2C (stereo not given)	0	2	-12	-11	-10	17
O=C(C[n+]1cc(-c2ccc(Cl)c(Cl)c2)n2c1CCC2)N1c2ccccc2Sc2ccccc21	-27	0	-4	-8	100*	26
CCc1ccc(NC(=O)C(C)Sc2nc(-c3ccco3)c(C#N)c(=O)[nH]2)cc1 (stereo not given)	7	0	-4	-4	-13	5
O=C(c1ccc(OC2CCN(C/C=C/c3ccccc3)CC2)cc1)N1CCCCC1	-14	1	0	-6	30*	-12
CCCOc1ccc(C(=O)NNC(=S)NC(=O)c2ccccc2)cc1	-38	105*	42*	115*	69*	-39
O=C(C1COc2ccccc2O1)N1CCCCC1 (stereo not given)	-12	-1	24*	-2	29	-20
CN1CCC(Oc2ccccc2Sc2ccccc2)CC1	-26	4	6	-9	100*	3
CCC(=O)N1CCc2cc(S(=O)(=O)CCC(=O)Nc3ccc(F)c(F)c3)ccc21	-4	0	35*	-2	11	-8
CCCCn1nnnc1C(c1cc2ccccc2o1)N1CCN(C/C=C/c2ccccc2)CC1 (stereo not given)	-25	1	-8	-5	56*	4
COc1ccc(OC)c(S(=O)(=O)N2CCN(C(=O)c3ccco3)CC2)c1	18	0	-7	-2	-23	0
CC1CCC(C(C)C)C(OCC[N+](C)(C)C)C1 (stereo not given)	-22	1	-4	-10	100*	-9
O=C(c1cc(COc2cccc(C(F)(F)F)c2)on1)N1CCC(c2ccccc2)CC1	-5	1	-13	-2	3	-3
COc1cc2c(cc1OC)-c1nnc(C)n1C1(CCCC1)C2	4	-1	27*	-4	-4	-9
CCCn1cc(CN2CCCC(C(=O)c3ccc4c(c3)OCO4)C2)c(C)n1 (stereo not given)	-24	4	-9	-5	65*	8
c1ccc2c(c1)CCc1ccccc1C2=C1CCNCC1	-25	1	-3	-7	100*	7
COc1ccc(C)cc1Nc1n[n+](-c2ccccc2)c(-c2cc(OC)c(OC)cc2Br)s1	6	0	-16	-7	-10	4
COc1cc(C(=O)NCC(c2cccs2)N2CCOCC2)ccc1OCc1ccccc1 (stereo not given)	4	1	27*	-1	3	-12
O=P(O)(CCc1ccccc1)CN1CCCCC1	-2	0	6	-4	4	16
COC(C[C@H]1O[C@@H]1[C@H](O)COCc1ccccc1)OC	1	0	5	-2	0	4
O=S(=O)(NC1CCN(Cc2ccccc2)CC1)c1ccc2ccccc2c1	-9	4	-12	-6	5	18
